PRMT1 FP inh: PRMT1 (human) inhibition, primary screen; inhibition, % at 2.79 µM; 370,000 compounds, 1.3% hits; recombinant PRMT1, activity-based probe fluorescence polarization; Q99873;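 active = inhibition above about 21% made by adding two undisclosed values, limit read from the data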
NOD2-RIPK2 inh: blocks binding of human NOD2 to RIPK2 | CHO BLA complementation NOD2-RIPK2, CCF4 ratio | 360,000 compounds, 0.38% hits | AID 624267 | O43353 | inhibition, % at 4.98 µM; in the data active = inhibition above about 21%
ABHD5-PLIN5 inh: inhibitors of human ABHD5-perilipin-5 interaction | Q00G26+Q8WTS1 | Split G. princeps luciferase complementation, luminescence, 4 h | inhibition, % at 4 µM | 360,000 compounds, 0.78% hits | AID 602281;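 active = inhibition above the mean inhibition across every tested compound plus 3 SD, cut at about 22% in these data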
rCAG RNA binder: r(CAG) repeat RNA binding; TO-PRO-1 dye displacement fluorescence; inhibition, % at 3 µM; 370,000 compounds, 1.3% hits; AID 651821;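 active = inhibition above the plate cutoff, the mean of all test compounds on that plate plus 3 SD, cut at about 35% in these data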;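 note: higher means more dye released from RNA so lower well fluorescence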
TLR9-MyD88 inh: TLR9-MyD88 interaction inhibition | 340,000 compounds, 0.21% hits | Q9NR96+Q99836 | inhibition, % at 4.98 µM | CHO BLA complementation TLR9-MyD88, CCF4 FRET ratio;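 active = inhibition above the mean over all tested compounds plus 3 SD, cut at about 21% in these data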
TLR4 MyD88 comp: inhibitors of human TLR4-MyD88 binding. O00206+Q99836. HeLa CL3-4 TLR4/MyD88 BLA complementation, FRET ratio. inhibition, % at 8.4 µM. 200,000 compounds, 0.18% hits; in the data active = inhibition above about 25%
Target sequence (O00206 whole entry, looked up): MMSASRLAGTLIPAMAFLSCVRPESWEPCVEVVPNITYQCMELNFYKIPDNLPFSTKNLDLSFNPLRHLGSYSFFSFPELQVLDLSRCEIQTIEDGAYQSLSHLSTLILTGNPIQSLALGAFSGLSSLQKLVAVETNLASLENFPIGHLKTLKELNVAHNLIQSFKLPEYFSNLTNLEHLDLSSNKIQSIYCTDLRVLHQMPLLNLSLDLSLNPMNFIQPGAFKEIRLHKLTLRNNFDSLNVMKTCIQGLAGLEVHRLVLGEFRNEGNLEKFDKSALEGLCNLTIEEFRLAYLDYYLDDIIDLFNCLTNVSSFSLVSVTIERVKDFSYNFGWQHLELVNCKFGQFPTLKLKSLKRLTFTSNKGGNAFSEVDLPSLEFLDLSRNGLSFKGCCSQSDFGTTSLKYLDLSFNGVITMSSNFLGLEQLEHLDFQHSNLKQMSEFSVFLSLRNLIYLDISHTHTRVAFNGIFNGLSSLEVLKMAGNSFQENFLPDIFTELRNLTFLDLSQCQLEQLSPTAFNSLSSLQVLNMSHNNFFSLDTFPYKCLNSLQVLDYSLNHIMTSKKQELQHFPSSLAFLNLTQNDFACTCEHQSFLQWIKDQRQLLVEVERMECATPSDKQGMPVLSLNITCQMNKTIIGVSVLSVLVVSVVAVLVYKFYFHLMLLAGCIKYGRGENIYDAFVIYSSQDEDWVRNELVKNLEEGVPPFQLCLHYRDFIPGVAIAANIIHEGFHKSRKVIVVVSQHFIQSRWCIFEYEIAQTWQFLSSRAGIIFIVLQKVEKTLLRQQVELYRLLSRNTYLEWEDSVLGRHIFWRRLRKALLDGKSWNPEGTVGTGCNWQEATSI
Target sequence (Q99836 whole entry, looked up): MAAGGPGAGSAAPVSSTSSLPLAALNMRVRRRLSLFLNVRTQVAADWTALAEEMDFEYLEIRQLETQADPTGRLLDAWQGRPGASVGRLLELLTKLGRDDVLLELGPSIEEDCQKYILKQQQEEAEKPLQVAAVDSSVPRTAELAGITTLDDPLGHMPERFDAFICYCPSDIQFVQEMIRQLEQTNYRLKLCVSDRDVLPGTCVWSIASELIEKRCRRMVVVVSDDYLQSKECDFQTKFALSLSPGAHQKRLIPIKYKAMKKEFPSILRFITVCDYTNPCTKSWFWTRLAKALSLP
TLR4 MyD88 cnf: confirmation of human TLR4-MyD88 binding inhibitors; shares compounds with TLR4 MyD88 comp; HeLa CL3-4 BLA complementation, CCF4 FRET ratio; inhibition, % at 8.4 µM; 350 compounds, 50% hits; AID 941;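 active = mean inhibition across three repeat runs above about 25% carried over from the earlier screen, limit read from the data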
BLA inh HeLa: inhibits beta-lactamase activity, counter-screen to TLR4-MyD88 binding inhibitors. shares compounds with TLR4 MyD88 comp. HeLa BLA reporter, CCF4 FRET ratio. inhibition, % at 8.4 µM. 350 compounds, 63% hits. AID 1237;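 active = mean inhibition over three repeats above about 26% taken from the earlier screen, limit read from the data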;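 note: HeLa cells stably expressing beta-lactamase reporter as counterscreen for TLR4-MyD88 inhibitors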
Numbers stand for hits; i = inactive; nt = not tested or not shown. The list is not random: actives were taken first. Their share in the collection is about 3.3%.

SMILES | PRMT1 FP inh | NOD2-RIPK2 inh | ABHD5-PLIN5 inh | rCAG RNA binder | TLR9-MyD88 inh | TLR4 MyD88 comp | TLR4 MyD88 cnf | BLA inh HeLa
CC(C)(C)c1ccc(-n2nc(C#N)c(Cl)cc2=O)cc1 | i | 72 | 32 | i | nt | 42 | 30 | i
Cc1ccc(N=Cc2sc(O)c3ccccc23)c(C)c1 | i | i | i | i | i | 25 | i | 37
CCOC(=O)C1(Cc2cccc(F)c2)CCN(C(=O)c2ccoc2C)CC1 | i | i | i | i | i | i | nt | nt
C[C@@H]1CCCCO[C@@H](CN(C)S(C)(=O)=O)[C@@H](C)CN([C@H](C)CO)C(=O)c2cc(N(C)C)ccc2O1 | i | i | i | i | i | nt | nt | nt
COC(=O)/C(=C(O)\C=C\c1ccccc1[N+](=O)[O-])c1nc2ccccc2[nH]1 | i | i | i | i | i | nt | nt | nt
Cc1nc2nc(-c3ccc(F)cc3)cn2nc1C | i | i | i | i | i | nt | nt | nt
COc1cccc(NC(=O)CSc2nnnn2C2CCCCC2)c1 | i | i | i | i | i | nt | nt | nt
O=C(/C=C/c1ccc(N2CCC(c3ccccc3)=N2)cc1)c1ccccc1 | i | nt | nt | i | nt | 38 | i | i
C=CCn1c(O)c(N=O)c2ccccc21 | i | i | i | i | i | nt | nt | nt
COc1cc(/C=C(/C#N)c2nc3ccccc3[nH]2)ccc1OCC(=O)Nc1ccccc1C | i | i | i | i | i | 83 | 80 | 107
Clc1ccc(CSc2nnc(CN3CCOCC3)n2-c2ccccc2)cc1Cl | i | i | i | i | i | 26 | i | i
Cc1ccc(NC(=O)COc2cccc(/C=C3\SC(=S)N(CCC(=O)O)C3=O)c2)cc1Cl | i | i | i | i | i | nt | nt | nt
O=C1CNC(=O)/C1=C\N1CCCCC1 | i | i | i | i | i | 29 | i | i
CCN(C(=O)CSc1nccc(=O)[nH]1)C1CCCCC1 | i | i | i | i | i | nt | nt | nt
CC(=O)Nc1ccc(-c2cc(C(=O)O)c3ccccc3n2)cc1 | i | i | i | i | i | nt | nt | nt
CCNC(=O)CC1C(=O)N(c2cccc(OC)c2)C(=O)N1CCOC (configuration not stated) | i | i | i | i | i | 25 | i | i
COc1ccc(S(N)(=O)=O)cc1C(=O)NCC(C)(C)N1CCOCC1 | i | i | i | i | i | nt | nt | nt
COCCNc1nc(SCC(=O)N2CCN(c3ccccc3OC)CC2)nc2ccccc12 | i | i | i | i | i | 25 | i | i
O=C(N=c1ccn(-c2nc3ccccc3nc2NS(=O)(=O)c2ccccc2)cc1)c1cccs1 | i | i | i | i | i | 66 | i | i
CCOC(=O)c1sc2nc3c(SCCC#N)cc(C(=O)c4cc(F)ccc4O)cn3c(=O)c2c1C | i | i | i | i | i | i | nt | nt
N#Cc1ccccc1Cn1cc(/C=N/Nc2ccc([N+](=O)[O-])cn2)c2ccccc21 | i | i | i | i | i | 46 | 40 | 79
CC(=O)NC(Cc1ccccc1)C(=O)N1CCN(C(=O)c2ccco2)CC1 (configuration not stated) | nt | i | i | nt | i | i | nt | nt
CCSc1ncc(/C=N/Nc2ccc([N+](=O)[O-])cc2)n1C | i | i | i | i | i | 44 | 33 | 55
O=C(Nc1nccs1)c1cccc(N2C(=O)c3cccc4c([N+](=O)[O-])ccc(c34)C2=O)c1 | i | i | i | i | i | 28 | i | 32
O=C(N/N=C/c1cc(Cl)ccc1O)C(=O)Nc1ccccc1OC(F)(F)C(F)F | i | i | i | i | i | 27 | i | i
SMILES | PRMT1 FP inh | NOD2-RIPK2 inh | ABHD5-PLIN5 inh | rCAG RNA binder | TLR9-MyD88 inh | TLR4 MyD88 comp | TLR4 MyD88 cnf | BLA inh HeLa
CCOC1=C2[C@H](c3ccccc3)N(S(=O)(=O)c3ccc(C)cc3)[C@H](C(C)C)[C@H]2C(C#N)(C#N)C(C#N)(C#N)C1 | i | nt | nt | i | nt | nt | nt | nt
COc1nc(-c2ccncc2)nc2ccccc12 | i | i | i | i | i | i | nt | nt
O=C(CCCn1c(=O)[nH]c2ccsc2c1=O)N1CCN(Cc2ccc3c(c2)OCO3)CC1 | i | i | i | i | i | 26 | i | i
COc1ccccc1NC(=O)C(C)OC(=O)C1CCC(C(C)(C)C)CC1 (configuration not stated) | i | i | i | i | i | nt | nt | nt
CC(C)(C)NC(=O)C(c1ccccc1F)n1c(=O)c(-c2ccccc2)nc2ccccc21 (configuration not stated) | i | i | i | i | nt | nt | nt | nt
Cc1cc2nc(-c3ccc(F)cc3)c(Cc3ccccc3)n2c(C)c1Br | i | i | i | i | nt | nt | nt | nt
COc1ccc(C2C=C(c3cccs3)Nc3nc(CCCO)nn32)cc1 (configuration not stated) | nt | nt | nt | nt | nt | 32 | 33 | 56
CC(C)(C)C(=O)Cn1ncc(Br)c(Br)c1=O | i | i | i | i | i | 36 | i | i
Cc1ccsc1C(=O)N1CCC1(C)C(=O)Nc1cccc(C#N)c1 (configuration not stated) | i | i | i | i | nt | nt | nt | nt
C=CCOc1nc(-c2ccncc2)nc2ccccc12 | i | i | i | i | i | 25 | i | i
COc1ccccc1-c1nnc(NC(=O)C(C)C)s1 | i | i | i | i | i | 27 | i | i
O=C(CSc1nc2[nH]c(=O)cc(O)c2s1)Nc1nncs1 | i | i | i | i | i | nt | nt | nt
Nc1nc(-c2ccc(NC(=O)c3ccco3)cc2)cs1 | i | i | i | i | i | nt | nt | nt
O=c1c2ccccc2nc(/C=C/c2c[nH]c3ccccc23)n1CCO | i | i | i | i | i | 26 | i | i
O=C1COc2ccc(C(=O)COC(=O)c3cnc(Cl)c(Cl)c3)cc2N1 | i | i | i | i | i | 28 | 27 | i
CCOC(=O)Cc1csc(NC(=O)Cc2cccs2)n1 | i | i | i | i | i | 26 | i | i
CC(=O)c1c(C)n([O-])c2cc(F)c(F)cc2[n+]1=O | i | i | i | i | i | 28 | 26 | i
COc1ccc(C2C=C(c3ccccc3)Nc3nc(CCCO)nn32)cc1 (configuration not stated) | i | nt | nt | i | nt | 26 | 26 | 38
Cc1ccc(N=Cc2sc(O)c3ccccc23)cc1 | i | i | i | i | i | 39 | i | 52
COc1ccc(C(C(=O)NC(C)(C)C)n2c(=O)c(-c3ccccc3)nc3ccccc32)cc1 (configuration not stated) | i | i | i | i | nt | nt | nt | nt
O=[N+]([O-])c1ccc(N/N=C/c2ccc(OCc3cccc4ccccc34)cc2)nc1 | i | i | i | i | i | 35 | 47 | 82
CN1CCN(Cn2cc(/C=C/C(=O)c3ccccc3)c3ccccc32)CC1 | nt | 33 | i | nt | 23 | 28 | i | 34
COC(=O)C(NC(C)=O)(Nc1nc2c(C)cc(C)cc2s1)C(F)(F)F (configuration not stated) | i | i | i | i | i | i | nt | nt
Clc1ccc(-c2noc3c2-c2nc(Cc4cccc5ccccc45)sc2CC3)cc1 | i | i | i | i | i | nt | nt | nt
COc1ccc(OC)c(-n2c(-c3cccc(O)c3)n[nH]c2=S)c1 | i | i | i | i | i | 30 | i | i
COC(=O)c1ccc(-c2sc3nc(N4CCOCC4)c4c(c3c2N)CCCC4)o1 | i | nt | nt | i | nt | 27 | i | 52
C=CCc1cc(OC)ccc1OCCCCn1cncn1 | i | i | i | i | i | nt | nt | nt

Source: PubChem (The Scripps Research Institute Molecular Screening Center)
